Data reported in PubChem BioAssay (NCATS).
Unmarked numbers belong to inactive results. Results filed as inconclusive are left out. Where a call stands in place of a potency, no number is given. Calls of active or inactive are those of the source. Unless noted, the call rests on the fitted dose curve; in most records, active means well fitted curve in the direction sought with a large enough effect; inconclusive means small, poorly fitted or top-dose-only effect, or another doubt; inactive means no such curve, though single readings can be large; an effect the other way counts as inactive or inconclusive.

Tests used:
[1] = AP1 Signaling Pathway (AID 357; active means well fitted curve in either direction with a large enough effect, not every such curve was filed as active)
How it was run: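 In this screen, ME-180 cells in Opti-MEM with 0.5% dialyzed FBS received EC50 EGF and compound titrations for 5 h. AP-1 reporter beta-lactamase was detected via CCF4 ratio, giving AC50 for positive and negative modulators.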

[2] = target: Cytochrome P450 1A2 (Homo sapiens) (UniProt P05177); assay: p450-cyp1a2 (AID 410; calls by dose curve)
How it was run: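 Luminescent demethylation readout: Luciferin-ME (100uM, equal to Km) turned over by 20nM CYP1A2 for 60 min at room temperature after NADPH regeneration addition, following 10 min compound preincubation. Normalization used 57 uM furafylline as full inhibition.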

[3] = Stat Signaling Pathway (AID 446; active means well fitted curve in either direction with a large enough effect, not every such curve was filed as active;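 further: ME-180 cervical cancer cells given 40 pM IL-6 alongside compound; SIE-controlled beta-lactamase reporter measured as 460/530 nm FRET emission ratio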)
How it was run: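 Normalization used AC90 stimulation (300 pM IL-6) and AC90 inhibition (125 nM pan-JAK inhibitor at 40 pM IL-6). The underlying signal is SIE-driven beta-lactamase in ME-180 cells after 5 h IL-6 exposure with compound.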

[4] = target: Glucocorticoid receptor (Homo sapiens) (UniProt P04150); assay: GR-GFP Redistribution (AID 450;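 active means compounds whose dose series gives a full or clear partial fitted curve of increased nuclear translocation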; further: potency means the concentration at half of the fitted maximal effect); details: U2OS GR-GFP nuclear translocation, laser cytometry, 2 h
[5] = target: Glucocorticoid receptor (Homo sapiens) (UniProt P04150); assay: GR-EFC Redistribution (AID 451; calls by dose curve; further: potency means the concentration at half of the fitted maximal effect); details: CHO-K1 GR-EFC translocation, beta-gal luminescence, 2 h
How it was run: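 CHO-K1 cells expressing nuclear EA and GR-ED fragments of b-gal; compounds titrated up to 46 uM final, 2 h at 37 C. GR nuclear translocation read as complemented b-gal luminescence after 1 h RT detection.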

[6] = target: Mitogen-activated protein kinase 10 (Mus musculus) (UniProt Q61831); assay: JNK3 AlphaScreen Assay (AID 530; active means well fitted curve in either direction with a large enough effect, not every such curve was filed as active;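 further: kinase came from lysate of stimulated human HepG2 cells; signal reports phosphorylation of biotinylated GST-cJun 1-79 at Ser73 with 10 µM ATP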)
How it was run: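 Activity was read by AlphaScreen after JNK3-containing HepG2 lysate (cytokine pre-activated) phosphorylated biotinylated GST-cJun with 10 uM ATP at room temperature. Phospho-Ser73 cJun antibody with Protein-A acceptor beads provided detection.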

[7] = target: 3',5'-cyclic-AMP phosphodiesterase 4B (Homo sapiens) (UniProt Q07343); assay: qHTS Assay for Inhibitors of PDE-IV (AID 607; active means well fitted activation curve with a large enough effect in the main read-out, with a control signal flat, not every such curve was filed as active)
How it was run: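 HEK293 ACTOne cells with CNG channel (1000/well), endogenous PDE4; membrane potential dye, compounds up to 22.9 uM final. Fluorescence Ex 535/Em 590; RO 20-1724 (100 uM final) as reference.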

[8] = target: ATP-dependent 6-phosphofructokinase (Trypanosoma brucei brucei) (UniProt O15648); assay: qHTS Assay to Find Inhibitors of T. brucei phosphofructokinase: hit validation (AID 492961);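 further: luminescence reports ADP formed as PFK phosphorylates fructose-6-phosphate with ATP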
How it was run: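 Inhibition of parasite PFK is measured as reduced ADP formation, quantified via luciferase after ATP depletion. Assay used 0.1 mM ATP, 0.5 mM F6P, 1.25 nM enzyme, 45 min incubation.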

[9] = target: Ubiquitin carboxyl-terminal hydrolase 1 (Homo sapiens) (UniProt O94782); assay: Inhibitors of USP1/UAF1: Pilot qHTS (AID 504865);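 further: rhodamine fluorescence freed from ubiquitin-rhodamine substrate followed over time; top concentration of the series differs between compounds; nearly all actives have a fitted effect of over 35% in size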
How it was run: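 Deubiquitinase activity followed as kinetic rhodamine fluorescence release from 150 nM Ub-Rho. 1 nM USP1/UAF1 with compound, after 15 min room-temperature preincubation, in HEPES pH 7.8 buffer containing TCEP, EDTA, BSA and Tween-20.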

[10] = target: Luciferin 4-monooxygenase (Photinus pyralis) (UniProt P08659); assay: Biochemical firefly luciferase enzyme assay for NPC (AID 624030);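 further: purified P. pyralis luciferase at 10 nM with luciferin and ATP substrate; nearly all actives have a fitted effect of over 70% in size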
How it was run: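 Purified P. pyralis luciferase at 10 nM in 50 mM Tris Acetate (final), luminescence read within 5 minutes of enzyme addition to compounds. Activity normalised to PTC124 versus DMSO; concentration-response curves classed by r2, magnitude and activity.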

[11] = S16 Schwann cell viability assay (CellTiter-Glo assay) (AID 624031);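 further: cellular ATP luminescence as a viability measure; nearly all actives have a fitted effect of over 70% in size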
How it was run: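 CellTiter-Glo ATP luminescence counter-screen in untransfected S16 rat Schwann cells, 24h compound exposure at 37 degree Celsius after overnight seeding (500-750 cells/well); response scaled between cell-free wells and DMSO (0% activity), curves classed by r2 and magnitude.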

[12] = S16 Schwann cell PMP22 intronic element firefly luciferase assay (AID 624032); further: nearly all actives have a fitted effect of over 30% in size
How it was run: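 Rat S16 Schwann cells stably carrying firefly luciferase driven by a PMP22 intronic element, in 10% FBS, treated 24 h at 37 C. ONE-Glo luminescence normalized to PTC124 control and DMSO (0%); curves classed by r2, magnitude and activity.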

[13] = S16 Schwann cell PMP22 intronic element beta-lactamase assay (AID 624044; calls by dose curve; further: nearly all actives have a fitted effect of over 15% in size)
How it was run: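 Beta-lactamase reporter under a PMP22 intronic regulatory element in stable S16 rat Schwann cells; 24 h compound exposure. 460 nm blue signal normalized between DMSO (0%) and potassium clavulanate, with 535 nm FRET tracking viability; curves classed by r2 and response.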

[14] = qHTS profiling for inhibitors of Plasmodium falciparum proliferation (AID 504749); further: nearly all actives have a fitted effect of over 60% in size; further: potency means the concentration at half of the fitted maximal effect; details: P. falciparum in erythrocytes, SYBR Green DNA, 72 h, at 28.7 µM (top of the series)
How it was run: (§1)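 Each compound contacts P. falciparum-infected red blood cells for 72 h at 37 C; lysis buffer (Tris, EDTA, saponin, Triton X, SYBR Green I) is added and fluorescence measured next morning; values normalized to controls.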

3D7 = assay: as above; details: P. falciparum in erythrocytes, SYBR Green DNA, 72 h; series mostly up to 12.8 µM
How it was run: as §1

7G8 = assay: as above; details: P. falciparum in erythrocytes, SYBR Green DNA, 72 h; series mostly up to 12.8 µM
How it was run: as §1

AA1029 = assay: as above; details: P. falciparum in erythrocytes, SYBR Green DNA, 72 h; series mostly up to 12.8 µM
How it was run: as §1

AS120 = assay: as above; details: P. falciparum in erythrocytes, SYBR Green DNA, 72 h; series mostly up to 12.8 µM
How it was run: as §1

ATS189 = assay: as above; details: P. falciparum in erythrocytes, SYBR Green DNA, 72 h; series mostly up to 12.8 µM
How it was run: as §1

ATS95 = assay: as above; details: P. falciparum in erythrocytes, SYBR Green DNA, 72 h; series mostly up to 12.8 µM
How it was run: as §1

C2A = assay: as above; details: P. falciparum in erythrocytes, SYBR Green DNA, 72 h; series mostly up to 12.8 µM
How it was run: as §1

CP185 = assay: as above; details: P. falciparum in erythrocytes, SYBR Green DNA, 72 h; series mostly up to 12.8 µM
How it was run: as §1

CP191 = assay: as above; details: P. falciparum in erythrocytes, SYBR Green DNA, 72 h; series mostly up to 12.8 µM
How it was run: as §1

CP192 = assay: as above; details: P. falciparum in erythrocytes, SYBR Green DNA, 72 h; series mostly up to 12.8 µM
How it was run: as §1

CP194 = assay: as above; details: P. falciparum in erythrocytes, SYBR Green DNA, 72 h; series mostly up to 12.8 µM
How it was run: as §1

CP201 = assay: as above; details: P. falciparum in erythrocytes, SYBR Green DNA, 72 h; series mostly up to 12.8 µM
How it was run: as §1

CP203 = assay: as above; details: P. falciparum in erythrocytes, SYBR Green DNA, 72 h; series mostly up to 12.8 µM
How it was run: as §1

CP211 = assay: as above; details: P. falciparum in erythrocytes, SYBR Green DNA, 72 h; series mostly up to 12.8 µM
How it was run: as §1

CP215 = assay: as above; details: P. falciparum in erythrocytes, SYBR Green DNA, 72 h; series mostly up to 12.8 µM
How it was run: as §1

CP217 = assay: as above; details: P. falciparum in erythrocytes, SYBR Green DNA, 72 h; series mostly up to 12.8 µM
How it was run: as §1

CP237 = assay: as above; details: P. falciparum in erythrocytes, SYBR Green DNA, 72 h; series mostly up to 12.8 µM
How it was run: as §1

CP238 = assay: as above; details: P. falciparum in erythrocytes, SYBR Green DNA, 72 h; series mostly up to 12.8 µM
How it was run: as §1

Glucocorticoid receptor (Homo sapiens), sequence (P04150 whole entry, looked up, the tested form may be a part): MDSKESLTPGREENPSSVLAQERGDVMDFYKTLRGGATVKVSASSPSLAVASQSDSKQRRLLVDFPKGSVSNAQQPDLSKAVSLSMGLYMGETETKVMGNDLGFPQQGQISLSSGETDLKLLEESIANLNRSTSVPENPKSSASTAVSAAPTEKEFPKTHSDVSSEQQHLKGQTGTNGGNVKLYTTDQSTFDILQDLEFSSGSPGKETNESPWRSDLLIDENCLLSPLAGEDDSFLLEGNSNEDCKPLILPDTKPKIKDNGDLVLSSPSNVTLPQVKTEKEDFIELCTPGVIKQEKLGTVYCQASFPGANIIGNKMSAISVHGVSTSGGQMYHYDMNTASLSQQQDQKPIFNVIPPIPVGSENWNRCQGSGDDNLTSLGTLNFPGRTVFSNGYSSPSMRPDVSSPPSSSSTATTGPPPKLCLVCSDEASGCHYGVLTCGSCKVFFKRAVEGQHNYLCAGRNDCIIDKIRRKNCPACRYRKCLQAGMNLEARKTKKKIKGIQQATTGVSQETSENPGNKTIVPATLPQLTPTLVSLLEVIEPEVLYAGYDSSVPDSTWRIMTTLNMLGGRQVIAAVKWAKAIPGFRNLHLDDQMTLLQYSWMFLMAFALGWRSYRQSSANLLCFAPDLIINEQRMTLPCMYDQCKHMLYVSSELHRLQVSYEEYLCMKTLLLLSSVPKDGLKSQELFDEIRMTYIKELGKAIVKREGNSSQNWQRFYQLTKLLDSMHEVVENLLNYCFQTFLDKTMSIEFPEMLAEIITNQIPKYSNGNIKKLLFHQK
Cytochrome P450 1A2 (Homo sapiens), sequence (P05177 whole entry, looked up): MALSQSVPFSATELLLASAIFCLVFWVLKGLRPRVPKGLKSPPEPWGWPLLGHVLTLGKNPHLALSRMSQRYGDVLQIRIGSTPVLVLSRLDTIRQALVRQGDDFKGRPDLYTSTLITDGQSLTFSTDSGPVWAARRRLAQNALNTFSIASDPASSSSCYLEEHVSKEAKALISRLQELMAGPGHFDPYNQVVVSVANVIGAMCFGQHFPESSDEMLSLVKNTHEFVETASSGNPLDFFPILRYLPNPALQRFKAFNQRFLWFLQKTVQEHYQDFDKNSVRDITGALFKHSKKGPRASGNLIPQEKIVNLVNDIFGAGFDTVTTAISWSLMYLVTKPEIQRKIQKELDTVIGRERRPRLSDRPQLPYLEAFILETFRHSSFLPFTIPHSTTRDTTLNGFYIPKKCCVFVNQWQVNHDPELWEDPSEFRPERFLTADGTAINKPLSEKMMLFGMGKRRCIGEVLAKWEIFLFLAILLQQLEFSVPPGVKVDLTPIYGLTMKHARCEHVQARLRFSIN
Ubiquitin carboxyl-terminal hydrolase 1 (Homo sapiens), sequence (O94782 whole entry, looked up): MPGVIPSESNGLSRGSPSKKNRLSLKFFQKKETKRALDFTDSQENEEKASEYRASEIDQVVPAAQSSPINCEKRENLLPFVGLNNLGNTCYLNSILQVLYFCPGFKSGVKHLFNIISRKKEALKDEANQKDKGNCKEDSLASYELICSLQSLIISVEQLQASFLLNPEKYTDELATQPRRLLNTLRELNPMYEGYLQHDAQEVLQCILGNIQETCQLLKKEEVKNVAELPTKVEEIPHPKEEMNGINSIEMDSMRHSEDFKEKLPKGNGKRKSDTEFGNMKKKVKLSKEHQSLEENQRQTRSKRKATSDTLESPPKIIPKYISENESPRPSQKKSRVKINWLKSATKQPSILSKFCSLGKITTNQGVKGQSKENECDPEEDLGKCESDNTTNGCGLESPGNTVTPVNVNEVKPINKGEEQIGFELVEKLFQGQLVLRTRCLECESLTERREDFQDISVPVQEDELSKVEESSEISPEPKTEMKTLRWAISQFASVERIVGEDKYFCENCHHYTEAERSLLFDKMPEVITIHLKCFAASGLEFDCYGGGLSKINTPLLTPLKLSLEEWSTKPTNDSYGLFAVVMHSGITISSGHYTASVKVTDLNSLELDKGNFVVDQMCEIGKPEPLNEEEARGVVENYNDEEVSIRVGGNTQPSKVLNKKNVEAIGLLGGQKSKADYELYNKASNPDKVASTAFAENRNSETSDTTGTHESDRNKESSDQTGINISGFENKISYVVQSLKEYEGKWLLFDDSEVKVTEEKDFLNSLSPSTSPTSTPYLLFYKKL
3',5'-cyclic-AMP phosphodiesterase 4B (Homo sapiens), sequence (Q07343 whole entry, looked up): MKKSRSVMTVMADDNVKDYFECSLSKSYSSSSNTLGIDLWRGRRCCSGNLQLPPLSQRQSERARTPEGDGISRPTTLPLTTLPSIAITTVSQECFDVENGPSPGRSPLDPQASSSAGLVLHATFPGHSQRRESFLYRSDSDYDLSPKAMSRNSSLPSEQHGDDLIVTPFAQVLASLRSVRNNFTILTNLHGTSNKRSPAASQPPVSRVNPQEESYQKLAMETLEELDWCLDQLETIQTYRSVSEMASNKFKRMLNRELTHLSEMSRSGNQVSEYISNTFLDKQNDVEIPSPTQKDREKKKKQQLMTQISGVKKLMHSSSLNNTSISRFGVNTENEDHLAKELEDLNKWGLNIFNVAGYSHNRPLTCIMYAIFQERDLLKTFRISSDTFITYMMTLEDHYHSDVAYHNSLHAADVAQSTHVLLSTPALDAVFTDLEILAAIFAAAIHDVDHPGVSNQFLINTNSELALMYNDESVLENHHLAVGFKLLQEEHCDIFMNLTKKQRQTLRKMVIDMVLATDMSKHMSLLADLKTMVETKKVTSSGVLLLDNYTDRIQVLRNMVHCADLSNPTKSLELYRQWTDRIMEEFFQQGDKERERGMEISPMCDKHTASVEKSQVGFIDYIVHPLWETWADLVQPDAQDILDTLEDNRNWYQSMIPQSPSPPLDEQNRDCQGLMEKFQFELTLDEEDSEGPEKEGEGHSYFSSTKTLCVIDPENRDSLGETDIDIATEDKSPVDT
ATP-dependent 6-phosphofructokinase (Trypanosoma brucei brucei), sequence (O15648 whole entry, looked up): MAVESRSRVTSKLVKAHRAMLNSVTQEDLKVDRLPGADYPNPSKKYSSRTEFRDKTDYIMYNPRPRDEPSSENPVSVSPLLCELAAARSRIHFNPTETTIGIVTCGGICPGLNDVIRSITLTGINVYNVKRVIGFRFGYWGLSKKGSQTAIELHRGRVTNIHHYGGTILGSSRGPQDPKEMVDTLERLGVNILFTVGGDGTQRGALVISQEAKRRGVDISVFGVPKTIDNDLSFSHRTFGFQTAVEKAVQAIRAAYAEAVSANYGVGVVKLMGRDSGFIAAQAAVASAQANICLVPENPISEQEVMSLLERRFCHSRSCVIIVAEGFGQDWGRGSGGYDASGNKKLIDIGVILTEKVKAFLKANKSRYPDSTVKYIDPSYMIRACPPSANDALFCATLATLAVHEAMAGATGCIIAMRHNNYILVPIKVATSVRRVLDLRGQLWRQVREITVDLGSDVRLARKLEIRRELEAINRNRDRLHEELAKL
Luciferin 4-monooxygenase (Photinus pyralis), sequence (P08659 whole entry, looked up): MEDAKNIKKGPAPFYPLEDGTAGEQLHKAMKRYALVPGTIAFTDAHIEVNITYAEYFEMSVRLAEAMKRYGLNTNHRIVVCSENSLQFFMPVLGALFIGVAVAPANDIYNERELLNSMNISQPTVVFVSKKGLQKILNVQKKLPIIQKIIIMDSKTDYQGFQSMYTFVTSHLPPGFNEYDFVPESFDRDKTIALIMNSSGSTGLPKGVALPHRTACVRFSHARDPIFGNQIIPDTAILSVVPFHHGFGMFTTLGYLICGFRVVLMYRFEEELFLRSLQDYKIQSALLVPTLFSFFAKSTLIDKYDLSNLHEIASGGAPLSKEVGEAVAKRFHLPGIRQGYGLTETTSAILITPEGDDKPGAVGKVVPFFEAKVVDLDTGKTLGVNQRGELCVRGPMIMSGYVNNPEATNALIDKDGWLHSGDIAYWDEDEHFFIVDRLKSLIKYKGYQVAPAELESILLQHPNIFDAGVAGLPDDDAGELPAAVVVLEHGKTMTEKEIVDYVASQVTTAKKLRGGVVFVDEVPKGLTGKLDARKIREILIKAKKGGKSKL

SMILES: CN(C)CCOC(=O)[C@@H](c1ccccc1)C1(O)CCCC1
- outcome [1]: inactive
- Potency [2]: inactive
- outcome [3]: inactive
- Potency [4]: > 20.6 µM
- Potency [5]: > 20.6 µM
- Potency [6]: inactive
- outcome [7]: inactive
- outcome [8]: inactive
- Potency [9]: inactive
- Potency [10]: inactive
- outcome [11]: inactive
- Potency [12]: inactive
- Potency [13]: inactive
- activity, negative = inhibition ([14]; parasite line A): 22.6%
- activity, negative = inhibition ([14]; parasite line B): 8.77%
- Potency (3D7): inactive
- Potency (7G8): inactive
- Potency (AA1029): inactive
- Potency (AS120): inactive
- Potency (ATS189): inactive
- Potency (ATS95): inactive
- Potency (C2A): inactive
- Potency (CP185): inactive
- Potency (CP191): inactive
- Potency (CP192): inactive
- Potency (CP194): inactive
- Potency (CP201): inactive
- Potency (CP203): inactive
- Potency (CP211): inactive
- Potency (CP215): inactive
- Potency (CP217): inactive
- Potency (CP237): 8.91 µM (active)
- Potency (CP238): inactive
